Laboratory results: PubChem BioAssay
Values without a mark were called inactive. How the calls were made is not given here.

target: Pantothenate synthetase (Mycobacterium tuberculosis (strain ATCC 25618 / H37Rv)) (UniProt P9WIL5); experiment: Coupled enzyme confirmation of inhibitors against recombinant Mtb PanC (AID 375); details: coupled enzyme assay; at 10 µM, active compounds read high;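 further: 0% = full reaction with vehicle and 100% = no enzyme background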
Sequence (P9WIL5 whole entry, looked up): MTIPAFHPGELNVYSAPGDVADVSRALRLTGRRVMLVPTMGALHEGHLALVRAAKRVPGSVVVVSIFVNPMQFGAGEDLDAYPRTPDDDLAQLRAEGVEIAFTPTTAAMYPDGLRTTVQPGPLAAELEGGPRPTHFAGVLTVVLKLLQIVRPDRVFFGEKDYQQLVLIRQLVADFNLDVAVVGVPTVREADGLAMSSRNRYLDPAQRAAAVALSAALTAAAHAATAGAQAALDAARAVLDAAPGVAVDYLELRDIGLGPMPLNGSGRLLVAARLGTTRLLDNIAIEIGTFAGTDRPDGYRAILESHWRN

| SMILES | inhibition [%] |
| --- | --- |
| CCC1C(=O)n2nc(-c3ccccc3)cc2N=C1C (stereo not given) | 0 |
| O=C(NC(C(=O)c1ccccc1)N1CCOCC1)c1cccs1 (stereo not given) | 0 |
| COCCn1c(SCC(=O)N2CCc3ccccc32)nc2c(c1=O)SC(C)C2 (stereo not given) | 1 |
| Cc1ccc(/C=c2\s/c(=C(/C#N)C(=O)N3CCCC3)n(Cc3ccco3)c2=O)s1 | 0 |
| CCOC(=O)CN1C(=O)C2(OCCCO2)c2ccccc21 | 1 |
| COC(=O)CN(c1ccc(F)cc1)S(=O)(=O)c1ccccc1 | 0 |
| COc1ccc(NCc2nnc(SCC(=O)Nc3cc(C)cc(C)c3)o2)cc1 | 0 |
| Cn1cnc2cc(NC(=O)c3ccc(Cl)cc3)ccc21 | 0 |
| CC(=O)Nc1ccc(NC(=O)C(C)Oc2ccccc2F)cc1 (stereo not given) | 0 |
| O=C(COc1ccccc1Cl)NCCCN1CCOCC1 | 0 |
| Cc1c(C(=O)N2CCOCC2)oc2ccc(S(=O)(=O)N3CCCC3)cc12 | 0 |
| O=C(CCCc1cccs1)Nc1nc2c(s1)CCCC2 | 2 |
| CCC(C(=O)OCC(=O)Nc1c(C)n(C)n(-c2ccccc2)c1=O)c1ccccc1 (stereo not given) | 2 |
| CCSc1nnc2c(n1)OC=Nc1ccc(Br)cc1-2 | 2 |
| CCc1c(C)nc(N2CCN(Cc3ccccc3)CC2)[nH]c1=O | 3 |
| CC1CC(=O)C2=C(C1)OC(N)=C(C#N)C2c1coc2ccccc2c1=O (stereo not given) | 6 |
| O=C(Nc1ccc2snnc2c1)N1CCSCC1 | 0 |
| O=C(COC(=O)C1(c2ccccc2F)CCCC1)NC1CCS(=O)(=O)C1 (stereo not given) | 3 |
| COc1cccc(NC(=O)C2CCN(c3ncccn3)CC2)c1 | 2 |
| Cc1ccc(-c2nc3cnccn3c2Nc2ccc3c(c2)OCO3)o1 | 2 |

| SMILES | inhibition [%] |
| --- | --- |
| CC(=O)NC(C)c1nc2ccccc2n1C(C)C (stereo not given) | 6 |
| Cc1ccc(-c2nnn(CC(=O)N(CC(=O)NCC3CCCO3)c3ccccc3)n2)o1 (stereo not given) | 3 |
| COc1cc(N=c2ssnc2Cl)cc(OC)c1 | 1 |
| COCCNC(=O)NC(=O)COC(=O)Cc1ccc2c(c1)OCCO2 | 4 |
| CCc1c(C(=O)Nc2cc(C)ccc2OC)[nH]c(C)c1C(C)=O | 0 |
| Cc1c(Cl)cnc(NC(=O)COC(=O)C(NC(=O)c2ccco2)C(C)C)c1Cl (stereo not given) | 8 |
| Cc1ccc(C)c(-c2nc3cc(N)ccc3o2)c1 | 0 |
| COc1ccc(OCC(=O)N2CCN(C(=O)COc3ccc(Br)cc3)CC2)cc1 | 0 |
| CCOC(=O)C(NC(=O)C1CCCN1C(=O)OCc1ccccc1)C(=O)OCC (stereo not given) | 4 |
| O=S(=O)(NCCc1ccccc1F)c1cccc(S(=O)(=O)N2CCOCC2)c1 | 0 |
| C=CCNC(=O)CSc1ccc(Cl)cc1 | 0 |
| COCCN(CCOC)C(=O)c1sc2nc(-c3ccccc3)cn2c1C | 0 |
| O=C(CSc1nnc(NC(=O)C2CCC2)s1)NC1CC1 | 0 |
| CN1CCN2c3ccccc3Cc3ccccc3C2C1 (stereo not given) | 0 |
| COC(=O)c1cc(-c2c(C)nn(-c3ccccc3)c2C)n[nH]1 | 0 |
| N#C/C(C(=O)N1CCOCC1)=C1/SC=C(c2ccccc2)N1c1ccccc1 | 7 |
| COc1ccc(-c2nnc(SCC#N)o2)cc1 | 0 |
| CSc1ccc(-c2nc(CSCC(=O)N3CCOCC3)c(C)o2)cc1 | 0 |
| COC(=O)Cn1ncc2c(C)n(Cc3ccccc3)c(C)c2c1=O | 2 |
| O=C(CSc1nc(C2CCCCC2)n(-c2ccccc2)n1)NCCN1C(=O)CSC1=O | 6 |
